Each structure is given as a SMILES string. About 8,600 (12%) of roughly 69,000 compounds showed an effect of 50% or more. Many of the other results were omitted from the sample, so strong results are more common in it than they were.

The subject of this assay is Plasmodium berghei. Put plainly: Screen against P. berghei liver stage (PbLuc), transformed with Luciferase, at 10uM. The format is functional, HepG2. The note with it: tested at 10 uM.
As to `CS(=O)(=O)N1CCO[C@@H]2CN(C(=O)c3cccnc3)C[C@@H]2C1`, the INHIBITION is given as 2.7%. Under `CCS(=O)(=O)N1CCN(C(C)c2ccccc2OC)CC1` (configuration not stated) stands 13.5%.

With `COCC1CN(Cc2c(C)noc2C)Cc2ccnn2C1` (configuration not stated), the INHIBITION is 15.9%. For the molecule `CN(C)Cc1cccc(-c2cccnc2C(=O)NCc2ccccn2)c1`, the INHIBITION is reported as 14.85%.

As for `O=C([C@@H]1COC[C@H]2CN(C3CCOCC3)C[C@H]21)N1CCOCC1`, the INHIBITION is -5.69%. For `O=C(NCCN1CCOCC1)c1nc2ccccc2c(=O)[nH]1` the value was 45.7%. For `Cc1noc(C)c1C(=O)NCCN1CCOCC1`, the INHIBITION is recorded as -27.8%. In the case of `COCCOc1cccc(C(=O)N2CCCC(n3cccn3)C2)c1` (configuration not stated), the INHIBITION amounted to 9.94%. As to `COc1cccc(COCC(O)CN2CC(n3cccn3)C2)c1` (configuration not stated), the INHIBITION was determined as 52%. As for `CC(=O)N1CCN(c2cc(-n3cccc3)ncn2)CC1`, the INHIBITION was -12.1%. On to `COc1nc2c(cc1C(=O)NCc1nc(CSC)no1)CCC2`, for which the INHIBITION amounted to 43.1%. Under `Cc1n[nH]c(C)c1CCC(=O)NCC1COc2ccccc2C1` (configuration not stated) stands 52.6%; under `CN(c1ncc(S(N)(=O)=O)s1)C1CCc2ccccc2C1` (configuration not stated), 65.6%; under `COc1ccc(F)cc1-c1ccccc1CC1(C(=O)O)CCOCC1`, 26.7%. Consider `CN(Cc1ccco1)Cc1ccccc1CNC(=O)c1ccc[nH]1`, for which the INHIBITION stood at 30.1%. Consider `Cn1cc(CN2C[C@@H]3CN(Cc4ccoc4)CCO[C@@H]3C2)cn1`, for which the INHIBITION worked out at 7.11%. For `COc1nn(C)c2c1CCCN(C(=O)c1ccc[nH]1)C2`, the INHIBITION was -15.7%.

`COCc1ccc(C(=O)N2CCC(c3cc4nccnc4[nH]3)CC2)cc1`: the INHIBITION was 66.5%. In the case of `Cc1oc(-c2nc(C#N)c(NC3CC3)o2)cc1S(=O)(=O)N1CCCC1`, the INHIBITION is on record as 25.8%. For `N#Cc1cn(C2CC2)c(=O)n(CC(O)c2ccccc2C(F)(F)F)c1=O` (configuration not stated) the value was 29.4%; for `CNc1ccc(CC2CCCN(C(=O)c3c(C)noc3C)C2)nn1` (configuration not stated), 21.9%. In the case of `Cc1cccc(CNC(=O)NCC2CCN(Cc3ncc[nH]3)C2)c1` (configuration not stated), the INHIBITION stood at 4.68%. On to `O=C(c1ccc[nH]1)N1C[C@H]2CN(Cc3cccc(F)c3)C(=O)[C@H]2C1`, for which the INHIBITION was 8.53%.

Consider `COc1ccc2nc(CNC(=O)c3cc(C(C)C)on3)[nH]c2c1`, for which the INHIBITION stood at 27.5%.

As for `CN(C)C[C@H]1OC[C@@H]2CCN(C(=O)c3ccc[nH]3)C[C@@H]21`, the INHIBITION came to 29.8%. As for `Cc1cc(F)ccc1CN1CCC(O)(CN2CCCCC2)C1` (configuration not stated), the INHIBITION was -10.4%. Consider `O=C(NCC1CCOCC1)[C@H]1C[C@@H]2CCN(c3nncs3)C[C@@H]2O1`, for which the INHIBITION is given as 24.3%. On to `Cc1ccc(OCC(O)CN(C)CC(=O)Nc2cc(C)on2)c(C)c1` (configuration not stated), for which the INHIBITION worked out at 77.9%.

On to `COC(=O)Cn1c(C)cc(=O)c2cc(F)ccc21`, for which the INHIBITION worked out at 71.3%. Under `CC(c1ccccc1)N1CCC(NC(=O)CCc2ccsc2)CC1` (configuration not stated) stands 4.22%; under `Cc1ccc(SCC2CNc3nc4ccccc4c(=O)n32)c(C)c1` (configuration not stated), 49.9%. Under `CC(C)CS(=O)(=O)CCNc1ncccn1` stands 10.3%; under `CC(=O)Nc1ccc(OCc2noc(C(=O)N3CCCCC3)n2)cc1`, 17.1%. Turning to `COc1cc(CNC(=O)Nc2nncs2)ccc1O`, the INHIBITION is given as -73.6%.

`Cc1cc(CNC(=O)c2cc(NC(=O)C(C)C)ccc2Cl)no1`: the INHIBITION turned out to be 68.3%. Turning to `CN(CCCc1ccccc1)C(=O)c1cn2c(n1)CNCC2`, the INHIBITION is 61.9%. As for `CCOC(=O)C1CCN(C(=O)CN2CCCC2Cc2ccccc2)CC1` (configuration not stated), the INHIBITION is on record as -4.93%.

For `CCN1CCCC1CN(Cc1cc[nH]n1)CC1CCN(CCOC)CC1` (configuration not stated), the INHIBITION was 45%. For `O=S(=O)(N1CCOCC1)N1CCC(Oc2cnccn2)CC1`, the INHIBITION is 32.8%. For `OCCCN1CCOC(c2ccc(F)cc2)C1` (configuration not stated), the INHIBITION amounted to 30.2%. On to `Cc1c(CN2CCCC2c2cncc(CN3CCCC3)n2)cnn1C` (configuration not stated), for which the INHIBITION turned out to be 12.9%. In the case of `CCc1ccccc1NC(=O)c1cnn(C)c1C`, the INHIBITION is reported as 21.5%. Take `COc1ccccc1[C@@H]1CN(Cc2csc(C(C)=O)c2)C[C@H]1C(=O)O`: the INHIBITION is -82.7%. Under `COCC1CC2(CCN(C(C)=O)CC2)CN1Cc1csc(C)n1` (configuration not stated) stands 79.6%; under `CC(C)N1CCC(CNC(=O)CCc2cc(F)ccc2F)C1` (configuration not stated), -20.3%; under `CC(=O)Nc1ccc(CNc2cccc(OCCF)c2)cc1`, 25.2%. Regarding `Cc1nc(C)n(C2CCCN(C(=O)c3cncnc3C)C2)n1` (configuration not stated), the INHIBITION is 1.563%. For `CCCn1cc(S(=O)(=O)N[C@H]2CN(C(C)=O)C[C@@H]2C2CC2)cn1` the value was 24.2%; for `Cc1ccc(CN2CC[C@H]3C[C@H](C(=O)N4CCCO4)O[C@@H]3C2)o1`, 38.5%; for `Cc1nc(CN2C[C@@H](NS(=O)(=O)N(C)C)[C@H](C(C)C)C2)cs1`, 38.3%. As to `CC(C)N(C)Cc1n[nH]c2c1CCN(C(=O)c1ccc[nH]1)C2`, the INHIBITION is given as 2.79%.

On to `COc1ccc(S(=O)(=O)N2CCOC(Cn3ccnc3)C2)cc1` (configuration not stated), for which the INHIBITION was 8.12%. On to `CNc1ncc(CN(C)CCN2CCCCC2)cn1`, for which the INHIBITION is -61.5%. Take `C=Cn1ncc(CN2C[C@@H]3CCCN3C[C@@H]2Cc2ccccc2)c1C`: the INHIBITION is given as 50%. As to `c1ccc(-c2nccc(N3CCc4c(ncn4C4CC4)C3)n2)cc1`, the INHIBITION is given as 40.9%. Consider `O=C(O)c1nnn(-c2ccc(C(F)(F)F)cc2)c1-c1ccncc1`, for which the INHIBITION amounted to 18.4%. Regarding `CCc1nc(CN2CCCN(c3ncnc4ccccc34)CC2)no1`, the INHIBITION worked out at 86.8%.

In the case of `Cc1noc([C@@]23CCO[C@@H]2CCN(Cc2scnc2C)C3)n1`, the INHIBITION was found to be 18.6%. As to `c1cc(CN2CC[C@@H]3CN(c4cncnc4)C[C@@H]3C2)ccn1`, the INHIBITION was 27.6%. As to `c1cc(-c2nnc(C3CCCN(CC4CCCCC4)C3)o2)ccn1` (configuration not stated), the INHIBITION was 38.8%. In the case of `COc1ccc(C2SCC(=O)Nc3ccsc32)cc1OC` (configuration not stated), the INHIBITION is listed as 3.68%.

As for `CCN(CC)C(=O)Nc1cccc(Oc2ccccn2)c1`, the INHIBITION is reported as 20%. Consider `CN(Cc1ccc(C2CC(=O)Nc3cc4[nH]ncc4cc32)o1)S(C)(=O)=O` (configuration not stated), for which the INHIBITION was 70.2%. With `O=C1CSC(c2ccsc2)c2sccc2N1` (configuration not stated), the INHIBITION was 20.5%.

Consider `CN(C)C(=O)C1CN(Cc2nccs2)CCN(S(C)(=O)=O)C1` (configuration not stated), for which the INHIBITION was determined as 7.52%.

With `CCCN1CCN(C(=O)CCn2nc(C(F)(F)F)c(Br)c2C)CC1`, the INHIBITION came out at 6.67%. Regarding `COc1cccc(CN2CCC(c3cc(O)nc(C)n3)C2)c1` (configuration not stated), the INHIBITION came to 47.8%.

The values above are taken from ChEMBL document CHEMBL4513216, “Probing the Open Global Health Chemical Diversity Library for Multistage-Active Starting Points for Next-Generation Antimalarials” (ACS Infect Dis, 2020).
